From PubChem BioAssay come the findings set out here.

Molecules are shown by their SMILES. Calls of active or inactive are those of the source.

One experiment has as its target Albumin (Bos taurus) (UniProt P02769). Nature of the experiment: bovine serum albumin binders on microarray, profiling panel, artefact control for SMM control protein annotation, biochemical, small-molecule microarray, Alexa647 label, 635/667 nm fluorescence (AID 1118).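 Also: score merges 667 nm emission intensity and signal-to-noise per printed compound spot.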 The settings on record: BSA-A647 binding, fluorescence 635 nm, higher = more signal.
Experiment [1] is described as follows: small-molecule microarray binders of probe aXIP, primary screen, biochemical, NeuroSMM set, 635/667 nm fluorescence (AID 1119).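 Also: probe is the protein aXip251-270 applied at 1 µg/mL to compound-printed slides; binding of probe to printed compounds measured as 667 nm fluorescence plus signal to noise.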 The settings on record: higher = more signal, called active from +8 up or from −8 down.
Experiment [2] can be described thus: small-molecule binders of probe aNOTCH3, primary screen, biochemical, small-molecule microarray, 635/667 nm fluorescence (AID 1120).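 Also: probe is a biotin-tagged antibody raised against NOTCH3 rather than NOTCH3 protein; score merges spot fluorescence near 667 nm with spot signal to noise.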 The conditions noted are these: higher = more signal.
Experiment [3] can be described thus: small-molecule binders of probe aNOTCH2, primary screen, biochemical, small-molecule microarray, 635/667 nm fluorescence (AID 1121).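 Also: score merges feature fluorescence read at 667 nm with its signal to noise.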 The settings on record: higher = more signal.
For experiment [4], the target named is Carbonic anhydrase 2 (Homo sapiens) (UniProt P00918). Briefly: CAII small-molecule binders, profiling panel, biochemical, small-molecule microarray, Alexa647-labelled CAII (AID 1122). The conditions noted are these: CAII-A647 binding fluorescence, higher = more signal.
Experiment [5] can be described thus: COS7 lysate on small-molecule microarray, probe aHis, 635 nm (AID 1123).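 Also: z-score combines 667nm fluorescence intensity with signal-to-noise per printed compound spot.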 The settings on record: COS7 cell lysate, fluorescence, higher = more signal.
Experiment [6] is described as follows: compound binding in COS7 lysate, probe aLAP1, primary screen, cell lysate, small-molecule microarray (AID 1124).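 Also: lysate comes from COS7 cells expressing LAP1 and is applied at 0.3 µg/mL; score merges spot fluorescence near 667 nm with signal-to-noise over triplicate slides.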 The settings on record: probe aLAP1, fluorescence, higher = more signal.
The next experiment concerns Sam68 (KHDRBS1). Briefly: Sam68 small-molecule binders, primary screen, biochemical, small-molecule microarray, 635 nm fluorescence (AID 1125).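 Also: score merges 667 nm channel intensity with signal to noise over triplicate slides.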 The settings on record: small-molecule microarray binding, higher = more signal.
In experiment [7] the test system is Chordin-like protein 2 (CHRDL2). Nature of the experiment: CHRDL2 small-molecule binders, primary screen, biochemical, small-molecule microarray, 635 nm fluorescence (AID 1126).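 Also: printed compound slides probed with Chrdl2 protein at 4 µg/mL for 1 h at 4 C; score merges 667 nm emission intensity with signal to noise over three replicate slides.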 The conditions noted are these: small-molecule microarray binding, fluorescence 635 nm; higher = more signal.
For experiment [8], the target named is Concanavalin-A (Canavalia ensiformis) (UniProt P02866). Nature of the experiment: ConA small-molecule binders, primary screen, artefact control for SMM control protein annotation, biochemical, small-molecule microarray, Alexa647 label, 635 nm (AID 1127).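 Also: z combines 667 nm emission intensity with signal-to-noise across three replicate slides.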 The settings on record: ConA-A647 binding fluorescence, higher = more signal.
A short description of experiment [9]: anti-His antibody binders, primary screen, artefact control for SMM control protein annotation, biochemical, small-molecule microarray, 635 nm fluorescence (AID 1128).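 Also: score merges feature fluorescence with signal-to-noise for each printed compound spot.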 The settings on record: anti-His Alexa647 antibody binding, higher = more signal.
The test system of experiment [10] is Human papillomavirus type 1a E7 protein (residues 1-88). Briefly: HPV1a E7 small-molecule binders, primary screen, biochemical, small-molecule microarray, residues 1-88, 635 nm (AID 1129). The settings on record: small-molecule microarray binding, fluorescence 635 nm; higher = more signal.
Experiment [11] concerns the target Focal adhesion kinase 1 (Homo sapiens) (UniProt Q05397). Briefly: small-molecule microarray binders of FAK, primary screen, biochemical, 635/667 nm fluorescence, BSA, DTT (AID 1130).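 Also: composite of spot emission at 667 nm and signal to noise over triplicate slides.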 The settings on record: PTK2 binding, 635 nm fluorescence, higher = more signal.
Experiment [12] concerns Fibrinogen (Alexa647-labelled). Briefly: fibrinogen binders on compound microarrays, profiling panel, artefact control for SMM control-protein annotation, biochemical, small-molecule microarray, 635/667 nm fluorescence (AID 1131).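 Also: z-score merges 667 nm fluorescence with per-spot signal-to-noise over triplicate slides.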 The conditions noted are these: fibrinogen-A647 binding fluorescence, higher = more signal.
For experiment [13], the target named is Follistatin (Homo sapiens) (UniProt P19883). Briefly: follistatin binders on small-molecule microarrays, primary screen, biochemical, small-molecule microarray, 635/667 nm fluorescence (AID 1132). The settings on record: FST binding, 635 nm fluorescence, higher = more signal.
Experiment [14] has as its target Fibroblast growth factor 2 (Homo sapiens) (UniProt P09038). Nature of the experiment: FGF2 binders on small-molecule microarrays, primary screen, biochemical, small-molecule microarray, 635/667 nm fluorescence (AID 1133). The conditions noted are these: small-molecule microarray binding, FGF2, fluorescence 635/667; higher = more signal.
Experiment [15] is described as follows: mitochondrial membrane potential change in A549 cells, profiling panel, cell-based, JC-1 fluorescence, basal, 24 h, 100 nL (AID 1138).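 Also: A549 lung adenocarcinoma cells under basal conditions with no added stimulus; test concentration not given here.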 The conditions noted are these: higher = more signal.
A further experiment has as its system Lefty1. Nature of the experiment: Lefty1 binders on small-molecule microarrays, primary screen, biochemical, small-molecule microarray, 635/667 nm fluorescence (AID 1139). The conditions noted are these: small-molecule microarray binding, fluorescence 635/667; higher = more signal.
The subject of experiment [16] is wheat germ agglutinin (Triticum aestivum), Alexa647-labelled. Briefly: wheat germ agglutinin binders on compound microarrays, profiling panel, artefact control for SMM control-protein annotation, biochemical, small-molecule microarray, 635/667 nm fluorescence (AID 1140).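 Also: score merges 667 nm feature emission with signal to noise over triplicate slides.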 The conditions noted are these: WGA-A647 binding, 635 nm fluorescence, higher = more signal.
The target of experiment [17] is Luciferin 4-monooxygenase (Photinus pyralis) (UniProt P08659). Briefly: firefly luciferase enzyme inhibitors, primary screen, biochemical, luminescence, purified enzyme, 2006 set (AID 1141).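 Also: cell-free assay with purified firefly luciferase at 100 ng per well in PBS; test concentration not given here.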 The conditions noted are these: SteadyGlo luminescence, 30 min, higher = more signal, called active from +8 up or from −8 down.
Chain of Luciferin 4-monooxygenase (Photinus pyralis) (P08659 whole entry, looked up): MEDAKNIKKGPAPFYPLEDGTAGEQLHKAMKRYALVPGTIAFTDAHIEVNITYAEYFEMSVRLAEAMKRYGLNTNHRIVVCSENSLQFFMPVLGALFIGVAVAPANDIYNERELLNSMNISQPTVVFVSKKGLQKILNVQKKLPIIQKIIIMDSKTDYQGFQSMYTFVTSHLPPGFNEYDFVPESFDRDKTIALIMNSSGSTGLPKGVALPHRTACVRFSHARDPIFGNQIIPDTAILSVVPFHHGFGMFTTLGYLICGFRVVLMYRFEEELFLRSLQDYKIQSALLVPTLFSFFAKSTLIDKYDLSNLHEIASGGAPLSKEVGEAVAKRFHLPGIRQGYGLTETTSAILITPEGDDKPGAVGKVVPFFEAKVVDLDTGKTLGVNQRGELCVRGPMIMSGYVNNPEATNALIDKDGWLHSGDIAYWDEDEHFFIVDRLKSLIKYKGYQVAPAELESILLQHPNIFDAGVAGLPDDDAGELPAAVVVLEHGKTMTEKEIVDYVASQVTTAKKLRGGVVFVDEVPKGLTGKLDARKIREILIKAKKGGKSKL

Chain of Concanavalin-A (Canavalia ensiformis) (P02866 whole entry, looked up): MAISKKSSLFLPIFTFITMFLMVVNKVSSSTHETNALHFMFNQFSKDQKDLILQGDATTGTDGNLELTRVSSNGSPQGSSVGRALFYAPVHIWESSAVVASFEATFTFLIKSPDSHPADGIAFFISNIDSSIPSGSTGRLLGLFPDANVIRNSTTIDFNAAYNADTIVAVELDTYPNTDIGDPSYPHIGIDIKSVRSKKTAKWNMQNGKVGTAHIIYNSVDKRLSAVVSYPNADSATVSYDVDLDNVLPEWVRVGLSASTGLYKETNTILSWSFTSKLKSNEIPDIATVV
Chain of Fibroblast growth factor 2 (Homo sapiens) (P09038 whole entry, looked up): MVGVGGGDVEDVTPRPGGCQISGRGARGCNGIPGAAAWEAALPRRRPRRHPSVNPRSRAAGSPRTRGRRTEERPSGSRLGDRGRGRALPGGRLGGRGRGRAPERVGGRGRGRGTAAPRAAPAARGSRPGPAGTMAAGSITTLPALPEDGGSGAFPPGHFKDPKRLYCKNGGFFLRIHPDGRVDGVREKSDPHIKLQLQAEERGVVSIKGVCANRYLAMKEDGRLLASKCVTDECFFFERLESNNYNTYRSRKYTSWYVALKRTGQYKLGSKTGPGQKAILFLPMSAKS
Chain of Follistatin (Homo sapiens) (P19883 whole entry, looked up): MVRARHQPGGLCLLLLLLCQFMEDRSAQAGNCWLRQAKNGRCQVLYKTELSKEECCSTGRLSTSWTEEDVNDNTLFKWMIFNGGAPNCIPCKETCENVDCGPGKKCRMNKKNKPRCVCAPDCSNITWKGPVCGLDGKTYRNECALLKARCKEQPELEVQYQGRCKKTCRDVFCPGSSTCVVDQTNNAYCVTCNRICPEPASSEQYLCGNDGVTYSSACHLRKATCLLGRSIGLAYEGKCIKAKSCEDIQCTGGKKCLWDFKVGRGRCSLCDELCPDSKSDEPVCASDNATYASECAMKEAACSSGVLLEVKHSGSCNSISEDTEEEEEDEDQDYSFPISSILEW
Chain of Focal adhesion kinase 1 (Homo sapiens) (Q05397 whole entry, looked up): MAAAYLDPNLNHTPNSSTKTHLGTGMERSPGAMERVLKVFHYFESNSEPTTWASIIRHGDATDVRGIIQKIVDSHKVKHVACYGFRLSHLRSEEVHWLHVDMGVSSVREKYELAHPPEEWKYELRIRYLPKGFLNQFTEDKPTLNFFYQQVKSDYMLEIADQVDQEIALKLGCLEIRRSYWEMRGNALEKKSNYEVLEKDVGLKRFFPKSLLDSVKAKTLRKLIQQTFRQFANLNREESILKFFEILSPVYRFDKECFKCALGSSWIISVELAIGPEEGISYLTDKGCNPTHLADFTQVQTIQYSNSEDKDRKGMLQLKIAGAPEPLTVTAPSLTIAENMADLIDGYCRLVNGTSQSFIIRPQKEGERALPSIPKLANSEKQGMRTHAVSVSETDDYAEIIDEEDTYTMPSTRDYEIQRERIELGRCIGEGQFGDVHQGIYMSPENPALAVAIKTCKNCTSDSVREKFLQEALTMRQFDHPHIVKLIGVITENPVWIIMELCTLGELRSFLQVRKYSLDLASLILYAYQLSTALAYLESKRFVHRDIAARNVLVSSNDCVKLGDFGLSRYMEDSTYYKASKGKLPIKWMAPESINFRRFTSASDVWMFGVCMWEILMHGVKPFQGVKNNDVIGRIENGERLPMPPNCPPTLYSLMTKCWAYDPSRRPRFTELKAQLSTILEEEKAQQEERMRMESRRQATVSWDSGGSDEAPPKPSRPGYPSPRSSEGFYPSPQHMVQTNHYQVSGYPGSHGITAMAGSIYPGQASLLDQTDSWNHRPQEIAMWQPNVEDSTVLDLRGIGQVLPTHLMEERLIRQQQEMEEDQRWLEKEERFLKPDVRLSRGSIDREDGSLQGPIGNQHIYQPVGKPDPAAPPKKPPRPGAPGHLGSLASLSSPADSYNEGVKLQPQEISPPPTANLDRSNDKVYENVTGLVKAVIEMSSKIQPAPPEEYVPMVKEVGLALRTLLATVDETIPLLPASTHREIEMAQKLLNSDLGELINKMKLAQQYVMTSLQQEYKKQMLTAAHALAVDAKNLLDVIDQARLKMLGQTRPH
Chain of Albumin (Bos taurus) (P02769 whole entry, looked up): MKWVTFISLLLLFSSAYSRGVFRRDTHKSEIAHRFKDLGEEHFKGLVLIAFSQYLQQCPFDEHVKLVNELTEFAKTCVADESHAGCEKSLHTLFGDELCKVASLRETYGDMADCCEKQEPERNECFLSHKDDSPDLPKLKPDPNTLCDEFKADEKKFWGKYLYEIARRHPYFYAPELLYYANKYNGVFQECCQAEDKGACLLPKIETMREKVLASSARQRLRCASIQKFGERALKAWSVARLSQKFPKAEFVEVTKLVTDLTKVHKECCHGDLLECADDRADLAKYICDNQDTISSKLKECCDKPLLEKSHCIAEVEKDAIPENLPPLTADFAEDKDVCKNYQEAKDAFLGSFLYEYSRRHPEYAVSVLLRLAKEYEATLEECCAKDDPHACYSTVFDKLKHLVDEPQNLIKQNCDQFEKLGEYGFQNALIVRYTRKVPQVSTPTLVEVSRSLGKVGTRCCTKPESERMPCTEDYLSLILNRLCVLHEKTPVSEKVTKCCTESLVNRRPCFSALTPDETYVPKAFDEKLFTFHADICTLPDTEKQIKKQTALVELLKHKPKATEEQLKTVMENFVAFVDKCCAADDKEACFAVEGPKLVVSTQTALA

In the case of `CN(C)C(=O)[C@@]1(Cc2ccccc2)N=C(c2ccc(OCCCO)cc2)O[C@H]1c1ccccc1CN=[N+]=[N-]`, the composite z-score with Albumin (Bos taurus) stood at 0.968; in experiment [2], 0.329; in [3] it was 0.319; in experiment [4], 0.587; in experiment [5], 2.49; in [6], 0.797. Further, the composite z-score with Sam68 (KHDRBS1) was 1.29; in experiment [7] it was -0.25; in [8], 1.14; in [9], 3.27; in experiment [10] it was 1.25; in [11] it was 0.254. Besides, the composite z-score in experiment [12] worked out at 1.02; in experiment [13], 1.37; in experiment [14] it was 1.18; with Lefty1, 0.485; in [16], 1.25. For the same molecule, the composite Z-score in experiment [1] is 1.29 (inactive). The z-score in [15] is 1.97; in experiment [17], -0.088 (inactive).
For the molecule `CC(C)(C)OC(=O)CC[C@]1(C(=O)NCc2ccccc2)N=C(c2ccc(OCCCO)cc2)O[C@H]1c1ccccc1`, the composite z-score with Albumin (Bos taurus) came to 0.912; in experiment [2] it was 0.61; in experiment [3], 0.0216; in experiment [4], 0.735; in experiment [5], 3.07; in experiment [6], 0.378. The composite z-score was 1.3 in the experiment on Sam68 (KHDRBS1); -0.672 in [7]; 1.11 in experiment [8]; 1.99 in experiment [9]; 1.26 in experiment [10]; 1.36 in [11]. In addition, the composite z-score in [12] is 0.983; in experiment [13], 0.362; in experiment [14] it was 0.487; in the experiment with Lefty1 it was -0.326; in [16] it was 0.732. Besides, the composite Z-score in experiment [1] was -0.0089 (inactive). Further, the z-score was 0.949 in [15] and 0.172 (inactive) in [17].
Regarding `CCCNC(=O)OC[C@H]1O[C@H](CCON=C[C@@H](OC)[C@H](C)C=CCC(=O)OC)C=C[C@@H]1Oc1ccc(OC)cc1`, the composite z-score was -1.05 with Albumin (Bos taurus); 0.142 in experiment [2]; -0.192 in experiment [3]; 0.0769 in experiment [4]; 0.438 in experiment [5]; 0.325 in experiment [6]. Further, the composite z-score is 0.693 with Sam68 (KHDRBS1); 1.16 in [7]; -1.26 in experiment [8]; 2.2 in experiment [9]; -0.0259 in [10]; -0.0322 in experiment [11]. In addition, the composite z-score in experiment [12] is 0.325; in [13] it was 0.0998; in [14], 0.109; in the experiment with Lefty1 it was 0.548; in experiment [16], 0.183. Moreover, the composite Z-score in [1] is -0.431 (inactive). The z-score in [15] was 0.139; in [17], -0.276 (inactive).
For the molecule `CC(C)C[C@@H]1NC(=O)[C@H]2C[C@@H](C(=O)NCCCCCCN(C)C)[C@@H](c3cccc(OCCO)c3)N2C1=O`, the composite z-score is -0.615 in the experiment with Albumin (Bos taurus); 0.16 in experiment [2]; -0.153 in [3]; 0.557 in experiment [4]; 2.81 in experiment [5]; 1.44 in experiment [6]. Further, the composite z-score was found to be 1.31 with Sam68 (KHDRBS1); 1.47 in experiment [7]; 1.09 in experiment [8]; 2.19 in [9]; 1.01 in experiment [10]; 0.204 in [11]. Further, the composite z-score was 0.0478 in [12]; 1.3 in [13]; 1.6 in experiment [14]; 1.65 in the experiment on Lefty1; 0.591 in experiment [16]. For the same molecule, the composite Z-score in experiment [1] is 2.07 (inactive). Besides, the z-score in experiment [15] was -0.0993; in experiment [17], -0.156 (inactive).
For `COC(=O)[C@H](C)NC(=O)CCC1CC(OC(=O)NCc2cccc3ccccc23)CC2(CCCC(COC(=O)NCCc3ccc(Cl)cc3)O2)O1` (stereo not given in full), the composite z-score in the experiment with Albumin (Bos taurus) was 0.147; in experiment [2], -0.176; in [3], -0.0868; in experiment [4], 0.535; in experiment [5], 0.631; in experiment [6], -0.422. In addition, the composite z-score in the experiment on Sam68 (KHDRBS1) is 1.23; in [7], -0.0578; in experiment [8] it was 0.946; in [9], 0.591; in experiment [10] it was 1.06; in [11], 0.178. For the same molecule, the composite z-score was found to be 0.228 in [12]; 0.225 in experiment [13]; 0.212 in experiment [14]; 1.03 in the experiment on Lefty1; 0.411 in experiment [16]. Besides, the composite Z-score in experiment [1] was 0.108 (inactive). Moreover, the z-score is 0.179 in experiment [15] and 0.632 (inactive) in experiment [17].
